# Laboratory results: paper PMC7862700, “An all-to-all approach to the identification of sequence-specific readers for epigenetic DNA modifications on cytosine”
# How the values were obtained:
# Experiment in all cases: DAPPL (digital affinity profiling via proximity ligation, sequencing); 10 mM Tris-HCl pH 7.5, 50 mM NaCl, 1 mM DTT, 4% glycerol, room temperature, 30 min; GST-TFs on glutathione beads, 16-mer random dsDNA library, 0.1% formaldehyde crosslink after washing; high values mean tight binding
# FLI1 = target: T1, FLI1 (Homo sapiens, UniProt Q01543 1-452); conditions: protein: recombinant; tags: N-terminal GST; dsDNA, one strand shown
# T1 sequence: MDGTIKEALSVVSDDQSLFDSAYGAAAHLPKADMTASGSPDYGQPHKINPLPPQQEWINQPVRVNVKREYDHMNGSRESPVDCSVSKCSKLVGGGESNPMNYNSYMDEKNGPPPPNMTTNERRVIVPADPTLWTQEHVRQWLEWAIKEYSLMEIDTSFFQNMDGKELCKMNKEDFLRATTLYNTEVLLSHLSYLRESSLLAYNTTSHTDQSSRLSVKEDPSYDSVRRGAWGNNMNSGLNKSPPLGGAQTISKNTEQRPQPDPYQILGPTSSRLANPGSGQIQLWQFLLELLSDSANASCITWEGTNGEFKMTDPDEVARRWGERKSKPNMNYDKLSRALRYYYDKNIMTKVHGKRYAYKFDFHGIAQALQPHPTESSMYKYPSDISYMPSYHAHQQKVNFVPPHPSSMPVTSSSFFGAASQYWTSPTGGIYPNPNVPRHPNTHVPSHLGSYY
# How it was run: (§1)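 After expression in yeast as GST fusions, human transcription factors were bound to glutathione beads, DNA-barcoded and mixed with a tag-only sample. The pools were incubated with 200 nmole of a 16-mer random double-stranded DNA library in Tris/NaCl/DTT/glycerol buffer (30 min, room temperature), washed and crosslinked with 0.1% formaldehyde. Proximity ligation with BsaI/T4 ligase ran for 1 h at 37 °C, before PCR amplification and sequencing on an Illumina NextSeq500. Binding signal is a hexamer's read frequency for a factor divided by its frequency for the tag-only sample.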
# ELK1 = target: T2, ELK1 (Homo sapiens, UniProt P19419 1-428); conditions: protein: recombinant; tags: N-terminal GST; dsDNA, one strand shown
# T2 sequence: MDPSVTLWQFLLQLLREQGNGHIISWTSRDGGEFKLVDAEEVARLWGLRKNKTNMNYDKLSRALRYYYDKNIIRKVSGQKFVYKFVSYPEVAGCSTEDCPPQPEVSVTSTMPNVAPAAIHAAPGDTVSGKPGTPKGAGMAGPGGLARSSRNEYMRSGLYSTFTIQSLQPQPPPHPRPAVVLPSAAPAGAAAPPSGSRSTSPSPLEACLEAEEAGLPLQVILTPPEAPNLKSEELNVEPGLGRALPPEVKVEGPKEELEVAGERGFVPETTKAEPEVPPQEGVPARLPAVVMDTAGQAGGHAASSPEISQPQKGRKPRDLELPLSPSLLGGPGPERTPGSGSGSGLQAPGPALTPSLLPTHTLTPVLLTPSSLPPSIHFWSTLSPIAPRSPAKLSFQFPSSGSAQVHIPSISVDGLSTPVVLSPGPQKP
# How it was run: as §1
# GABPA = target: T3, GABPA (Homo sapiens, UniProt Q06546 1-454); conditions: protein: recombinant; tags: N-terminal GST; dsDNA, one strand shown
# T3 sequence: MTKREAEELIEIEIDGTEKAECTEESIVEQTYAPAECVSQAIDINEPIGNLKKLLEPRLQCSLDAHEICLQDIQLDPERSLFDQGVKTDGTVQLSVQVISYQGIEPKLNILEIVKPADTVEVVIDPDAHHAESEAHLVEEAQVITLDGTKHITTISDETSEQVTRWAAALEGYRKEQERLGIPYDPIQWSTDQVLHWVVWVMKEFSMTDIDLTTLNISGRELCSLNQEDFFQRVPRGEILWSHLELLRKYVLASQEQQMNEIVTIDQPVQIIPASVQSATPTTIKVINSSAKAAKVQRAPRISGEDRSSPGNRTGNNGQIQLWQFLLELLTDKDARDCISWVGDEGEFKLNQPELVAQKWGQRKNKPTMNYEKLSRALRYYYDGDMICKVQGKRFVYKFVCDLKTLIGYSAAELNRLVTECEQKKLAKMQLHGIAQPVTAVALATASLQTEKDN
# How it was run: as §1
# ERG = target: T4, ERG (Homo sapiens, UniProt P11308 1-479); conditions: protein: recombinant; tags: N-terminal GST; dsDNA, one strand shown
# T4 sequence: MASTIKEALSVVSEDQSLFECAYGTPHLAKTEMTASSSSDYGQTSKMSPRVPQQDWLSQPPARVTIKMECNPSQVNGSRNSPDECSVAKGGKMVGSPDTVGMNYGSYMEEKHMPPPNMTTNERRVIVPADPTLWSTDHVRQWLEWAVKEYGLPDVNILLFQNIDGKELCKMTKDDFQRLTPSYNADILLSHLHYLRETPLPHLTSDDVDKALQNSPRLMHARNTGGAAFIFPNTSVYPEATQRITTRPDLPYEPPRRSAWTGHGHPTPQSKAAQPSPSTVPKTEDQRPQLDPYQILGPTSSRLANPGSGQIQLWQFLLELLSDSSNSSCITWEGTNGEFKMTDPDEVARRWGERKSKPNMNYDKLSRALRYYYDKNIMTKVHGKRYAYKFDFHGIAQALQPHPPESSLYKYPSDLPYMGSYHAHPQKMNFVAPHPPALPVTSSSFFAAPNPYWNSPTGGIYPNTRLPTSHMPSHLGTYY
# How it was run: as §1
# ELF1 = ELF1 (Homo sapiens, UniProt P32519 1-619); conditions: protein: recombinant; tags: N-terminal GST; dsDNA, one strand shown
# How it was run: as §1
# EHF = target: T5, EHF (Homo sapiens, UniProt Q9NZC4 1-300); conditions: protein: recombinant; tags: N-terminal GST; dsDNA, one strand shown
# T5 sequence: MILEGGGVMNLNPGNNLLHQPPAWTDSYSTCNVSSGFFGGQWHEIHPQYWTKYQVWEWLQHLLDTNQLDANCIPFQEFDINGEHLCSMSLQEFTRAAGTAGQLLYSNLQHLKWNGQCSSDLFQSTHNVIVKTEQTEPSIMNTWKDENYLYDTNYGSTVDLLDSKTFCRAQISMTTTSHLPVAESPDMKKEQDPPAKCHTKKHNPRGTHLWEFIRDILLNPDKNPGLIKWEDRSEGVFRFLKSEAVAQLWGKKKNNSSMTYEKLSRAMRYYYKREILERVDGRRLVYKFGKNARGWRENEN
# How it was run: as §1
# SPI1 = SPI1 (Homo sapiens, UniProt P17947 1-270); conditions: protein: recombinant; tags: N-terminal GST; dsDNA, one strand shown
# How it was run: as §1
# SPIB = SPIB (Homo sapiens, UniProt Q01892 1-262); conditions: protein: recombinant; tags: N-terminal GST; dsDNA, one strand shown
# How it was run: as §1
# ELK3 = target: T6, ELK3 (Homo sapiens, UniProt P41970 1-407); conditions: protein: recombinant; tags: N-terminal GST; dsDNA, one strand shown
# T6 sequence: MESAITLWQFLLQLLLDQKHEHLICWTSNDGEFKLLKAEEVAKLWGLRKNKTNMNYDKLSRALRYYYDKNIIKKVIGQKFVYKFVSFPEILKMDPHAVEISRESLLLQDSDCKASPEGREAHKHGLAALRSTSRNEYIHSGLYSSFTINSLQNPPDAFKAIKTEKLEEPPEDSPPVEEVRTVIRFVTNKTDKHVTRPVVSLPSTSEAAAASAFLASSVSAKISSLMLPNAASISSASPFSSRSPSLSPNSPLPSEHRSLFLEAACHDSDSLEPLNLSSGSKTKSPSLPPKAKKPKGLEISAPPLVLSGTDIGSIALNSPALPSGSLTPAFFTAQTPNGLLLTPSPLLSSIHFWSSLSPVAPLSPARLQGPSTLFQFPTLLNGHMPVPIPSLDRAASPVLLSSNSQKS
# How it was run: as §1
# FEV = target: T7, FEV (Homo sapiens, UniProt Q99581 1-238); conditions: protein: recombinant; tags: N-terminal GST; dsDNA, one strand shown
# T7 sequence: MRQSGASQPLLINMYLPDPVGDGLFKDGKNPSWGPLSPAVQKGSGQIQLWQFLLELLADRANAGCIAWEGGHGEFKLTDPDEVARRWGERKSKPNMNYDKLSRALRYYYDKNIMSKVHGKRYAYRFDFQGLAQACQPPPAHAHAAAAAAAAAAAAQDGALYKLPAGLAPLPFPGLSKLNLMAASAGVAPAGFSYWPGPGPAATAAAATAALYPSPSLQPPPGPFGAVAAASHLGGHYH
# How it was run: as §1
# ETV5 = ETV5 (Homo sapiens, UniProt P41161 1-510); conditions: protein: recombinant; tags: N-terminal GST; dsDNA, one strand shown
# How it was run: as §1
# HSF1 = HSF1 (Homo sapiens, UniProt Q00613 1-529); conditions: protein: recombinant; tags: N-terminal GST; chain copies: 3; dsDNA, one strand shown
# How it was run: as §1
# SPIC = target: T8, SPIC (Homo sapiens, UniProt Q8N5J4 1-248); conditions: protein: recombinant; tags: N-terminal GST; dsDNA, one strand shown
# T8 sequence: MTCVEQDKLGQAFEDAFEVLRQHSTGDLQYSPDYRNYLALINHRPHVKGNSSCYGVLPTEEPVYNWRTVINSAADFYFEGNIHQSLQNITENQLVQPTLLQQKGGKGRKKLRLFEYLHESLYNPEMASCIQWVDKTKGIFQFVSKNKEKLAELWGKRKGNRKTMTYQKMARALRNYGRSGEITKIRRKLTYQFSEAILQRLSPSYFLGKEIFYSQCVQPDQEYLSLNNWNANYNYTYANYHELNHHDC
# How it was run: as §1
# ELF4 = ELF4 (Homo sapiens, UniProt Q99607 1-663); conditions: protein: recombinant; tags: N-terminal GST; dsDNA, one strand shown
# How it was run: as §1
# ELK4 = target: T9, ELK4 (Homo sapiens, UniProt P28324-2 1-405); conditions: protein: recombinant; tags: N-terminal GST; dsDNA, one strand shown
# T9 sequence: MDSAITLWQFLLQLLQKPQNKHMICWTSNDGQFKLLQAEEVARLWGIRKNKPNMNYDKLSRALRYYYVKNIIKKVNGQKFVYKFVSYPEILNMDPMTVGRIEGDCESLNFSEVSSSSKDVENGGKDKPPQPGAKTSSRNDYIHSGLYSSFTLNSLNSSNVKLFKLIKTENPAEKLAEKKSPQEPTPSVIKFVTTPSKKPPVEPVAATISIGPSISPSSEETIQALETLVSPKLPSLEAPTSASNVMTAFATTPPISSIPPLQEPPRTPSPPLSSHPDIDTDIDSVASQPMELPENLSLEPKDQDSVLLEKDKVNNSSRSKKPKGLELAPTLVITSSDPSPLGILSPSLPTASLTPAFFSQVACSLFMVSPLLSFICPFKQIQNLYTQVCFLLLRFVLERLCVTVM
# How it was run: as §1
# ETV2 = target: T10, ETV2 (Homo sapiens, UniProt O00321 1-342); conditions: protein: recombinant; tags: N-terminal GST; dsDNA, one strand shown
# T10 sequence: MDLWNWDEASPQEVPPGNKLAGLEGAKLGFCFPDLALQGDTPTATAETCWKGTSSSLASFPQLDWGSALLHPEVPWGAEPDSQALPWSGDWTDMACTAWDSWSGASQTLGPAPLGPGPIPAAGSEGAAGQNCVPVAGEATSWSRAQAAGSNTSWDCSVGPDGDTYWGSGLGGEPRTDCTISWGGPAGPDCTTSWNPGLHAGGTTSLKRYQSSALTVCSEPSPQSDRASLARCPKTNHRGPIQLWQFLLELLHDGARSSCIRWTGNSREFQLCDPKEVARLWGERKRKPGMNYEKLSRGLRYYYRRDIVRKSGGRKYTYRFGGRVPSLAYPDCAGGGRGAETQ
# How it was run: as §1
# ELF3 = target: T11, ELF3 (Homo sapiens, UniProt P78545 1-371); conditions: protein: recombinant; tags: N-terminal GST; dsDNA, one strand shown
# T11 sequence: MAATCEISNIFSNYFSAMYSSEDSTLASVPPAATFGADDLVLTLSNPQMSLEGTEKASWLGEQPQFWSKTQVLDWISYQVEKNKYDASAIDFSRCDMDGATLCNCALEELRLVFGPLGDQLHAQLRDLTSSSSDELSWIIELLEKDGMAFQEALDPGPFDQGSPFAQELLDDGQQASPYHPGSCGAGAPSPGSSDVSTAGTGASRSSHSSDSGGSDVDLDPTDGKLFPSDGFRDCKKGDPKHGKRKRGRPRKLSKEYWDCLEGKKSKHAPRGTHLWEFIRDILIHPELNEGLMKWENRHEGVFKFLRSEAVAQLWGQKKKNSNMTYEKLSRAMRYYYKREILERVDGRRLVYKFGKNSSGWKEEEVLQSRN
# How it was run: as §1
# CRX = CRX (Homo sapiens, UniProt O43186 1-299); conditions: protein: recombinant; tags: N-terminal GST; dsDNA, one strand shown
# How it was run: as §1
# ETV1 = ETV1 (Homo sapiens, UniProt P50549 1-477); conditions: protein: recombinant; tags: N-terminal GST; dsDNA, one strand shown
# How it was run: as §1
# SPIB, sequence (Q01892 whole entry): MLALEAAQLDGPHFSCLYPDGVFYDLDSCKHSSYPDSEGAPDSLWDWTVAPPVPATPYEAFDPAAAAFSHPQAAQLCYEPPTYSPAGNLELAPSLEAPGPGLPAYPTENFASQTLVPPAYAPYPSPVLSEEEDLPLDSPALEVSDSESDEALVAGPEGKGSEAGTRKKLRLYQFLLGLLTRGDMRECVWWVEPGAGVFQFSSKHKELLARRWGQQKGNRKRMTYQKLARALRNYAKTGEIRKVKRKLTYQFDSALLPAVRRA
# ETV5, sequence (P41161 whole entry): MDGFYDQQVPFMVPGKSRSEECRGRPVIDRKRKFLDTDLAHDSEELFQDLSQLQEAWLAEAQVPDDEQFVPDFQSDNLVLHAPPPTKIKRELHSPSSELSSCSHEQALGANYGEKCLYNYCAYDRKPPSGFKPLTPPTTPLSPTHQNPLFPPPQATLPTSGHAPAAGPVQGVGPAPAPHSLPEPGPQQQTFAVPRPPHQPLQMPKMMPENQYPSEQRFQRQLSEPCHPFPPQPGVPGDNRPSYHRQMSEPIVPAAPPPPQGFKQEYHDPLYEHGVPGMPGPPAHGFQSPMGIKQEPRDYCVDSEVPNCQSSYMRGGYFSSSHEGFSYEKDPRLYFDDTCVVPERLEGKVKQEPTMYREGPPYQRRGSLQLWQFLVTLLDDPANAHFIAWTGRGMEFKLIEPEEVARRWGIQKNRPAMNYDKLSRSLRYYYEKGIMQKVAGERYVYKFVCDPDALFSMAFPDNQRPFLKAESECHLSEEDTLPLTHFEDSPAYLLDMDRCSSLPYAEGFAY
# ETV1, sequence (P50549 whole entry): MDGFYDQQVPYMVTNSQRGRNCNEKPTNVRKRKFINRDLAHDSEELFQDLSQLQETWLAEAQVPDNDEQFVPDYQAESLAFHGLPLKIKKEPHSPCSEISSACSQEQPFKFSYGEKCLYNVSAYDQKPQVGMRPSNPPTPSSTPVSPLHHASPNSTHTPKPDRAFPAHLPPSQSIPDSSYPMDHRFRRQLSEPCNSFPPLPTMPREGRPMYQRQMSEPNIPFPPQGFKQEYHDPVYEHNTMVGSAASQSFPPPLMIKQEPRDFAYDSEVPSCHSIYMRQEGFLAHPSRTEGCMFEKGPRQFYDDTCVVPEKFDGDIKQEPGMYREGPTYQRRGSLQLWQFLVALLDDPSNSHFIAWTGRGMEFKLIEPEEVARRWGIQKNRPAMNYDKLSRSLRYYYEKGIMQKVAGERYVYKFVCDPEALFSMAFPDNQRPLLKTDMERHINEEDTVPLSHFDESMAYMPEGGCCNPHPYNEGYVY
# CRX, sequence (O43186 whole entry): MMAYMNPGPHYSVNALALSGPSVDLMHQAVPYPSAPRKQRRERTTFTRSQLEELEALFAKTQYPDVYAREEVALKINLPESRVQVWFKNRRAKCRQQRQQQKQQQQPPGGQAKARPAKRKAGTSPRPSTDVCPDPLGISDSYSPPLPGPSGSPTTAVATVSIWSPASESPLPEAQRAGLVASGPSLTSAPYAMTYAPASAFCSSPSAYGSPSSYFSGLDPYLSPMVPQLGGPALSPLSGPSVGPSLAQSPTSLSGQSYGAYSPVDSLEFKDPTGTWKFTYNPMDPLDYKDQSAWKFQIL
# HSF1, sequence (Q00613 whole entry): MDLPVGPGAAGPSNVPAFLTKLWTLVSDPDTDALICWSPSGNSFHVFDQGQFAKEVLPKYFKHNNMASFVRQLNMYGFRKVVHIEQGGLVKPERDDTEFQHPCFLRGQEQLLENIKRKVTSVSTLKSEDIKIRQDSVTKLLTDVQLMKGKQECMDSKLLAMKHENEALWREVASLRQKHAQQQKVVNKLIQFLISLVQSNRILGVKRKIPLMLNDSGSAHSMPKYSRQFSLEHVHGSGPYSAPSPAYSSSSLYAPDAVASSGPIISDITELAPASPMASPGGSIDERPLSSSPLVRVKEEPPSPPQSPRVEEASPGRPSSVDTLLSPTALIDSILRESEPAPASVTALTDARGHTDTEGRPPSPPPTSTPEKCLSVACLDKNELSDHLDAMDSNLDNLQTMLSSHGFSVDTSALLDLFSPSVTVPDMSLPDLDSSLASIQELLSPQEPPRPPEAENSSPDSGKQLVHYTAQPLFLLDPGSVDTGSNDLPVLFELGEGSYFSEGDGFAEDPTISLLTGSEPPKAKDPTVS
# ELF4, sequence (Q99607 whole entry): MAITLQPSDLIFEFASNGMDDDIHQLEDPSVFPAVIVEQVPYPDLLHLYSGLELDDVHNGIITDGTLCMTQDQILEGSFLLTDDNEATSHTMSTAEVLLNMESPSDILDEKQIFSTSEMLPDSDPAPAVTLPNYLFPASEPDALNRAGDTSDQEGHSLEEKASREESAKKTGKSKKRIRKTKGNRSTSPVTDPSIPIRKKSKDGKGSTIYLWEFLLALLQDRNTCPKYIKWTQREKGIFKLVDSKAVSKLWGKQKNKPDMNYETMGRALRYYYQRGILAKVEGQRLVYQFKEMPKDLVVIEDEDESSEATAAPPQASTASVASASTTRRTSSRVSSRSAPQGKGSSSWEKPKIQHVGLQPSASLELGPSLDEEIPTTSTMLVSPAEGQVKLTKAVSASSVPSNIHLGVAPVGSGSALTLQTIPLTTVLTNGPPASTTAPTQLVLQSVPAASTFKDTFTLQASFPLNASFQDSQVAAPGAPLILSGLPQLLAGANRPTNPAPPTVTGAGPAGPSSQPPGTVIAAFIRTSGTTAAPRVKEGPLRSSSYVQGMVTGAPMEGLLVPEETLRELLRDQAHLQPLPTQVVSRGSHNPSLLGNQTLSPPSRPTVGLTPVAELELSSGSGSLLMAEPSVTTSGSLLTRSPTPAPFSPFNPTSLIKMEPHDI
# ELF1, sequence (P32519 whole entry): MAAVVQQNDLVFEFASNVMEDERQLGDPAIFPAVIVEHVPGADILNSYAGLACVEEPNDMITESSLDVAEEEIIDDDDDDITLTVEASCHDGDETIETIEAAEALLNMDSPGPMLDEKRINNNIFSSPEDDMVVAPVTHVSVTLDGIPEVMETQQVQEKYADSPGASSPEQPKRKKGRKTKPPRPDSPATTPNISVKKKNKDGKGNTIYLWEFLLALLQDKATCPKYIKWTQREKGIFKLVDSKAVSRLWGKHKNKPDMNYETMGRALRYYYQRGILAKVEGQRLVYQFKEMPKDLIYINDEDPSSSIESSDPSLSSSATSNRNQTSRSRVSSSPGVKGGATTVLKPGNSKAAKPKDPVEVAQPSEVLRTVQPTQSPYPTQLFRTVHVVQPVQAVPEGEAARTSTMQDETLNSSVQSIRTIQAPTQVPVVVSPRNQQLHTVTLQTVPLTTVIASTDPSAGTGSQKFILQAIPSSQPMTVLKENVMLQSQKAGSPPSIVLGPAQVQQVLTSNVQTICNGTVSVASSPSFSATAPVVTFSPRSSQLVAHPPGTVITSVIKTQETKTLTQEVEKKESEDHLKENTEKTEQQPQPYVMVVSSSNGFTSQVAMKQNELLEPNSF
sequence,measurement,setting,value
CCATTT,binding signal,FLI1,"1.25 fold enrichment (6-mer frequency, TF over GST control)"
same,binding signal,ELK1,"1.29 fold enrichment (6-mer frequency, TF over GST control)"
same,binding signal,GABPA,"1.42 fold enrichment (6-mer frequency, TF over GST control)"
same,binding signal,ERG,"1.4 fold enrichment (6-mer frequency, TF over GST control)"
same,binding signal,ELF1,"1.27 fold enrichment (6-mer frequency, TF over GST control)"
same,binding signal,EHF,"1.31 fold enrichment (6-mer frequency, TF over GST control)"
same,binding signal,SPI1,"1.45 fold enrichment (6-mer frequency, TF over GST control)"
same,binding signal,SPIB,"1.37 fold enrichment (6-mer frequency, TF over GST control)"
same,binding signal,ELK3,"1.33 fold enrichment (6-mer frequency, TF over GST control)"
same,binding signal,FEV,"1.5 fold enrichment (6-mer frequency, TF over GST control)"
same,binding signal,ETV5,"1.47 fold enrichment (6-mer frequency, TF over GST control)"
same,binding signal,HSF1,"1.01 fold enrichment (6-mer frequency, TF over GST control)"
same,binding signal,SPIC,"1.42 fold enrichment (6-mer frequency, TF over GST control)"
same,binding signal,ELF4,"1.32 fold enrichment (6-mer frequency, TF over GST control)"
same,binding signal,ELK4,"1.41 fold enrichment (6-mer frequency, TF over GST control)"
same,binding signal,ETV2,"1.38 fold enrichment (6-mer frequency, TF over GST control)"
same,binding signal,ELF3,"1.28 fold enrichment (6-mer frequency, TF over GST control)"
same,binding signal,CRX,"1.01 fold enrichment (6-mer frequency, TF over GST control)"
same,binding signal,ETV1,"1.36 fold enrichment (6-mer frequency, TF over GST control)"
